Hit rate of the full screen: of about 640,000 compounds, about 9,300 (1.5%) were called active. Cut-off read from the data, not from the text of the source: active = inhibition above about 32%; inactive = the rest. The sample as a whole holds a higher share of actives than the screen did.

A short description of this experiment: TEAD-YAP interaction inhibition, primary screen, TEAD-YAP interaction inhibitor project, luminescence, HEK-TIYL cells (AID 1259422).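 Note: 0% = median of test compound wells and 100% = reference inhibitor wells.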 Conditions: TEAD-Gal4/YAP UAS-luciferase luminescence, at 9.12 µM, active compounds read high.
What is called inhibition is the relative decrease from the control value, in per cent. Take `O=[N+]([O-])c1ccc(-c2csc(=NCc3cccnc3)n2-c2ccccc2)cc1`: the inhibition was -0.76% (inactive).

For `CC(C)(C)c1nc2ccccc2c2nn(CC(=O)N3CCNC(=O)C3(C)C)c(=O)n12`, the inhibition was -10.6% (inactive).

For `CCOc1ccc(C(=O)NC(=S)Nc2ccc(N3CCCCC3)cc2)cc1`, the inhibition was -3.84% (inactive).

Turning to `COc1ccc(NC(=S)NNS(=O)(=O)c2ccc(NC(C)=O)cc2)cc1`, the inhibition is 43.9% (active).

Regarding `Cc1ccc(NC(=O)C2CC3CCCN3C23C(=O)Nc2ccccc23)cc1` (stereo not given), the inhibition is 11.1% (inactive).

Consider `COc1ccc(Nc2c(-c3ccccc3O)nc3cnccn23)cc1`, for which the inhibition is -0.84% (inactive).

In the case of `CCNc1nc(Nc2cc(OC)c(OC)c(OC)c2)c2ncn(-c3ccsc3)c2n1`, the inhibition is 48.6% (active).

With `COc1ccc(C(=O)NCC(=O)NNc2ncnc(N)c2[N+](=O)[O-])c(OC)c1`, the inhibition is 11.1% (inactive).

For `O=C(NCc1ccccc1)c1csc(Nc2ccc(N3CCOCC3)cc2)n1`, the inhibition was 35% (active).

As to `CCc1ccccc1NC(=O)NCCNc1cc(-n2nc(C)cc2C)nc(C)n1`, the inhibition is -1.06% (inactive).

`O=C(N/N=C/c1cc(Br)ccc1O)c1cc(Br)ccc1O`: the inhibition was -12% (inactive).

Turning to `C=CCN(C)C(=O)c1c(C)nc2ccccn12`, the inhibition was -6.06% (inactive).

With `Cc1cccc(-c2nc(-c3ccc(Cl)cc3)no2)c1`, the inhibition is -40.1% (inactive).

As for `Cc1cnc(Nc2ccc3ncccc3c2)nc1Nc1ccccc1`, the inhibition was 29.6% (inactive).

In the case of `O=C(CNC(=O)c1ccco1)N/N=C/c1ccc(O)c(O)c1`, the inhibition was 3.54% (inactive).

In the case of `Cc1cccc(C(=O)OCC(=O)NC2CCCCC2C)c1O` (stereo not given), the inhibition is 7.9% (inactive).

In the case of `Cc1cc(C)cc(OCC(=O)Nc2sc3c(c2C(N)=O)CCCC3)c1`, the inhibition was -1.21% (inactive).

Consider `COc1ccc(NC(=O)Cc2coc3ccc(C)cc23)cc1`, for which the inhibition was -3.85% (inactive).

For the molecule `COCCSc1nc2c(c(=O)[nH]c(=O)n2C)n1Cc1ccccc1Cl`, the inhibition was 2.74% (inactive).

Consider `O=C(O)c1cccc(OCC(O)Cn2cnc3ccccc32)c1` (stereo not given), for which the inhibition is 10% (inactive).

Turning to `O=C(/C=C\c1ccccc1)Nc1cc2ccccc2cc1NC(=O)/C=C/c1ccccc1`, the inhibition was -0.29% (inactive).

`CC(=O)Nc1ccc(Nc2nc(Nc3ccc(-n4ccnc4)cc3)nc3c2ncn3-c2ccsc2)cc1`: the inhibition was 24.8% (inactive).

Turning to `CC(=O)Oc1cccc(C(=O)Nc2ccccc2Br)c1`, the inhibition is 14.5% (inactive).

`Nc1c(Cl)cc(N2C(=O)c3cccc([N+](=O)[O-])c3C2=O)cc1Br`: the inhibition was -3.28% (inactive).

As to `CCc1ccc(OCC(=O)Nc2nc(C)c(C)s2)c(Br)c1`, the inhibition is 77.7% (active).

Consider `COc1ccccc1NS(=O)(=O)c1ccc(Cl)c(C(=O)Nc2ccccc2C)c1`, for which the inhibition is 0.37% (inactive).

For `O=C(COc1coc(CN2CCN(c3ccccc3F)CC2)cc1=O)N1CCCCCC1`, the inhibition was -0.51% (inactive).

Take `COc1cccc(-c2ccccc2NC(=O)C2CCN(Cc3ccccn3)CC2)c1`: the inhibition is 10.6% (inactive).

As for `O=C1NC(=Nc2ccc(F)cc2)S/C1=C\c1cccs1`, the inhibition was 7.85% (inactive).

With `c1cc(-c2ocnc2-c2ncco2)cc(Nc2ccc(N3CCOCC3)cc2)n1`, the inhibition was 38.6% (active).

With `COc1cc(C(=O)N/N=C/c2cccs2)cc(OC)c1OC`, the inhibition was 61.3% (active).

Take `Cc1ccc2nc(NCCOCCO)c(/C=C3\SC(=S)N(C(C)C)C3=O)c(=O)n2c1`: the inhibition is -4.15% (inactive).

For the molecule `O=C(CSc1cccc[n+]1[O-])Nc1nc2ccccc2s1`, the inhibition is 3.26% (inactive).

As for `COc1ccc(-n2nc3c(c2NC(=O)c2cc([N+](=O)[O-])ccc2Cl)CS(=O)C3)cc1` (stereo not given), the inhibition was 41.9% (active).

With `O=C(O)c1nnn(-c2ccccc2)c1C(=O)O`, the inhibition was 5.21% (inactive).

With `CC1=C(C(=O)Nc2ccc(Cl)cc2)C(c2c(Cl)cccc2Cl)NC(=O)N1` (stereo not given), the inhibition is 37.4% (active).

With `CN(C(=S)Nc1ccc(Cl)cc1)c1c(N)n(Cc2ccccc2)c(=O)[nH]c1=O`, the inhibition is -0.81% (inactive).

For the molecule `FC(F)(F)c1ccc(Cn2cnc3c(NCc4cccc(C(F)(F)F)c4)nc(Nc4ccc(N5CCOCC5)cc4)nc32)cc1`, the inhibition was 2.31% (inactive).

Regarding `NC(=O)c1c(NC(=O)c2cc(=O)c3ccccc3o2)sc2c1CCCCC2`, the inhibition is 32.9% (active).

Take `O=C(COC(=O)c1cc2ccccc2oc1=O)c1ccc(I)cc1`: the inhibition is 3.37% (inactive).

Regarding `N#CC1=C(SCC(=O)Nc2nccs2)NC(=O)CC1c1cccs1` (stereo not given), the inhibition is 5.49% (inactive).

As for `Cc1ccccc1-n1c(=S)sc2c(=O)n(-c3ccccc3)c(SCc3cccc([N+](=O)[O-])c3)nc21`, the inhibition is -6.72% (inactive).

Consider `COc1ccc(C(=O)Nc2nc(C(C)(C)C)cs2)c(OC)c1`, for which the inhibition was -70.6% (inactive).

For `Cc1ccc(-c2ncn(-c3ccc(Nc4nccc(-c5cc(F)cc(N6CCOCC6)c5)n4)cc3)n2)nc1`, the inhibition is 8.1% (inactive).

In the case of `c1ccc(CNc2nc3ccccc3n2CCOc2ccccc2)cc1`, the inhibition is -21.7% (inactive).

`CC1CCCC(NC(=O)C2N(C3CCCC(C)C3C)C(=O)C3C(C(=O)Nc4cccc(Cl)c4)C4C=CC32O4)C1C` (stereo not given): the inhibition was -7.64% (inactive).

Turning to `COc1ccccc1Nc1nc(-c2cc3cccc(OC)c3oc2=O)cs1`, the inhibition is 58% (active).

With `Cc1cccc(NC(c2cccc(F)c2)c2ccc3ccc(C)nc3c2O)n1` (stereo not given), the inhibition is 1.53% (inactive).

As for `COc1cc(/C=N/N=C2/NC(=O)CS2)ccc1OC(=O)c1ccccc1C`, the inhibition was 3.4% (inactive).

In the case of `CCN(CC)CCCNC(=O)c1ccc(Cn2c(=S)[nH]c3cc4c(cc3c2=O)OCO4)cc1`, the inhibition is -11.4% (inactive).

As to `O=C(Cn1cnc2ccccc2c1=O)NCc1ccccc1`, the inhibition was 2.51% (inactive).

Turning to `COc1cccc2c(=O)n(CC(=O)NCc3ccccc3)ccc12`, the inhibition was 38.8% (active).

Regarding `CCOC(=O)Nc1c(C(=O)OC)[nH]c2ccc(C)cc12`, the inhibition was -2.73% (inactive).

On to `O=C1NC2(CCN(C(=O)c3cccc4cccnc34)CC2)Nc2ccc(Cl)cc21`, for which the inhibition is 77.2% (active).

For `Cc1cc(C)cc(C(=O)NCC(=O)OCC(=O)NC(N)=O)c1`, the inhibition was 1.58% (inactive).

With `COc1cc2c(cc1OC)C1CN3CCc4cc(OC)c(OC)cc4C3CN1CC2` (stereo not given), the inhibition is 5.47% (inactive).

Turning to `COc1ccc(C2=CC(c3ccc(OC)c(OC)c3)n3ncnc3N2)cc1OC` (stereo not given), the inhibition is 3.8% (inactive).

`O=C(NCCc1ccsc1)c1ccccc1Cl`: the inhibition is 46.4% (active).

In the case of `O=C(Nc1ccc2c3c(cccc13)CC2)c1cc([N+](=O)[O-])ccc1Br`, the inhibition was 59.8% (active).

Turning to `CC(C)C(O)c1ccc2c(c1)CN(Cc1cccc(OCCO)c1)CCO2` (stereo not given), the inhibition is 1.92% (inactive).

Consider `CC(=O)Nc1ccc2nc(SCC(=O)Nc3ccccc3F)sc2c1`, for which the inhibition was -58.7% (inactive).

For the molecule `CC(=O)Nc1ccc(N2C(=O)c3ccc4c5c(ccc(c35)C2=O)C(=O)N(c2ccc(NC(C)=O)cc2)C4=O)cc1`, the inhibition is 5.3% (inactive).

As for `COc1ccc(CCNc2nc(-c3c(C)noc3C)nc3c2ncn3-c2ccsc2)cc1`, the inhibition is -2.43% (inactive).

On to `C/C(=N\NC(=O)c1cccc(Br)c1)c1cc2ccc(O)cc2oc1=O`, for which the inhibition was -10.3% (inactive).

For the molecule `Cc1cccc(C(=O)Nc2sc3c(c2C(=O)Nc2ccccn2)CCCC3)c1`, the inhibition was -4.61% (inactive).

In the case of `CNC(=O)c1ccccc1Nc1cc(Nc2ccc(C(=O)N(C)C)cc2)ncc1C(F)(F)F`, the inhibition was 77.1% (active).

As for `Cc1ccc(-c2cnn3c(NCCCN4CCOCC4)ccnc23)cc1C`, the inhibition was 10.5% (inactive).

Take `Nc1nc2c(s1)CCc1c-2no[n+]1[O-]`: the inhibition was 12.3% (inactive).

On to `COc1ccc(-c2nc3ccccc3n2Cc2ccccc2)cc1OC`, for which the inhibition was -0.42% (inactive).

Consider `CCOC(=O)c1cccc(NC(=O)Cn2cc3c(n2)CCCCC3)c1`, for which the inhibition is 8.83% (inactive).

Consider `Cc1ccc(/C=C2/SC(=O)N(CCC(=O)O)C2=O)cc1`, for which the inhibition is 19.7% (inactive).

As for `CC(C)(C)NC(=O)c1cnn2c(C(F)(F)F)cc(-c3ccc(F)cc3)nc12`, the inhibition was 6.73% (inactive).

With `CCN(CC)C(=O)C1CCCN(c2ncnc3c2cnn3-c2ccccc2)C1` (stereo not given), the inhibition is 34.1% (active).

Regarding `CC(C)N(CC(=O)N1c2ccccc2CC1C)Cc1ccccc1` (stereo not given), the inhibition was -1.32% (inactive).

In the case of `O=C(c1nc2ccc(Cl)cn2c1CNCCn1cccn1)N1CCc2ccccc2C1`, the inhibition was 7.89% (inactive).

Consider `Cc1cc(/C=C2/C(=N)N3C=CSC3=NC2=O)c(C)n1-c1ccc(F)cc1`, for which the inhibition was 41.3% (active).

For the molecule `O=C1C(Nc2ccc(F)c(F)c2)=C(N2CCCC2)C(=O)c2ccccc21`, the inhibition is -1.87% (inactive).

`CC(C)n1cnc2c(NCCc3ccc(O)cc3)nc(Nc3cccc(N(C)C)c3)nc21`: the inhibition was -1.31% (inactive).

For the molecule `COc1cccc(C(=O)NC(=S)Nc2ccc(Br)c(C)n2)c1`, the inhibition was -5.25% (inactive).

In the case of `Cc1ccc2nc3c(cc(C#N)c(=O)n3-c3cccc(Cl)c3)c(=O)n2c1`, the inhibition was -0.14% (inactive).

Take `CCOC(=O)N1CCC(NC(=O)C2CC23CCN(CC2CC=CCC2)CC3)CC1` (stereo not given): the inhibition is 11.9% (inactive).

Turning to `CCOc1ccccc1C1C(C(=O)OC)=C(C)NC2=C1C(=O)CC(c1ccccc1)C2` (stereo not given), the inhibition is -5.16% (inactive).

In the case of `O=C(Nc1ccc(N2CCC(NCCc3ccco3)CC2)cc1)C1CCCC1`, the inhibition is 56.3% (active).

Turning to `COc1cccc(-n2cc(CN(C)C3CCC(=O)N(Cc4ccccc4F)CC3)cn2)c1` (stereo not given), the inhibition is 8.57% (inactive).

As for `CCOC(=O)C1=C(C)NC2=C(C(=O)c3ccccc32)C1c1cc(Br)c(OC)c(OC)c1` (stereo not given), the inhibition is 57.2% (active).

As for `CCOC(=O)C(=O)C(C#N)c1ccc(OC(C)C)cc1` (stereo not given), the inhibition was 2.75% (inactive).

Turning to `O=C(CNC1CCCC1)NCc1ccc2c(c1)OCO2`, the inhibition is -2.55% (inactive).

For the molecule `O=C(Nc1ccc(-c2nc3cc(Cl)ccc3o2)cc1)c1ccc(-c2ccc(Cl)cc2)o1`, the inhibition is -100% (inactive).

Regarding `COc1ccccc1Nc1cc(C)nc2ccc(Cl)cc12`, the inhibition was 4.34% (inactive).

As to `COc1ccccc1N=c1scc(-c2ccccc2)n1CCO`, the inhibition is 1.29% (inactive).

As to `Cc1cccc(NC(=O)CC2SC(=Nc3ccccc3)NC2=O)c1` (stereo not given), the inhibition was 3.61% (inactive).

For `CN(Cc1cccnc1)C(=O)c1cc(COc2ccc3ncccc3c2)on1`, the inhibition was 40.8% (active).

`Cc1ncn(-c2ccc(Nc3ncc4cccc(-c5ccc6scnc6c5)c4n3)cc2)n1`: the inhibition was 3.89% (inactive).

`CCn1nnc2c1CCN(CC(O)C(C)(C)C)C2` (stereo not given): the inhibition is -9.09% (inactive).

For the molecule `Brc1ccc2nc(-c3cccs3)cn2c1`, the inhibition was 37.5% (active).
